Consider 11 compounds from ChEMBL document CHEMBL3988442, “University of Dundee, Small-Polar-MMV Screening Library” (2021).

For some of these results: Potency and affinity values are given separately.

Holding throughout (set-up): scale not given: direction of the effect not stated beside the values
Experiment [1] has as its target Protein translocase subunit SecA (Escherichia coli (strain K12)) (UniProt P10408). Description: Assay to Identify E. coli SecA ATPase Inhibitors. Type of experiment: functional. The following applies: 30 µM.
For experiment [2], the target named is T1, Ubiquitin-activating enzyme e1, putative (Leishmania donovani (strain BPK282A1)) (UniProt E9BSI1).
T1 sequence (whole entry): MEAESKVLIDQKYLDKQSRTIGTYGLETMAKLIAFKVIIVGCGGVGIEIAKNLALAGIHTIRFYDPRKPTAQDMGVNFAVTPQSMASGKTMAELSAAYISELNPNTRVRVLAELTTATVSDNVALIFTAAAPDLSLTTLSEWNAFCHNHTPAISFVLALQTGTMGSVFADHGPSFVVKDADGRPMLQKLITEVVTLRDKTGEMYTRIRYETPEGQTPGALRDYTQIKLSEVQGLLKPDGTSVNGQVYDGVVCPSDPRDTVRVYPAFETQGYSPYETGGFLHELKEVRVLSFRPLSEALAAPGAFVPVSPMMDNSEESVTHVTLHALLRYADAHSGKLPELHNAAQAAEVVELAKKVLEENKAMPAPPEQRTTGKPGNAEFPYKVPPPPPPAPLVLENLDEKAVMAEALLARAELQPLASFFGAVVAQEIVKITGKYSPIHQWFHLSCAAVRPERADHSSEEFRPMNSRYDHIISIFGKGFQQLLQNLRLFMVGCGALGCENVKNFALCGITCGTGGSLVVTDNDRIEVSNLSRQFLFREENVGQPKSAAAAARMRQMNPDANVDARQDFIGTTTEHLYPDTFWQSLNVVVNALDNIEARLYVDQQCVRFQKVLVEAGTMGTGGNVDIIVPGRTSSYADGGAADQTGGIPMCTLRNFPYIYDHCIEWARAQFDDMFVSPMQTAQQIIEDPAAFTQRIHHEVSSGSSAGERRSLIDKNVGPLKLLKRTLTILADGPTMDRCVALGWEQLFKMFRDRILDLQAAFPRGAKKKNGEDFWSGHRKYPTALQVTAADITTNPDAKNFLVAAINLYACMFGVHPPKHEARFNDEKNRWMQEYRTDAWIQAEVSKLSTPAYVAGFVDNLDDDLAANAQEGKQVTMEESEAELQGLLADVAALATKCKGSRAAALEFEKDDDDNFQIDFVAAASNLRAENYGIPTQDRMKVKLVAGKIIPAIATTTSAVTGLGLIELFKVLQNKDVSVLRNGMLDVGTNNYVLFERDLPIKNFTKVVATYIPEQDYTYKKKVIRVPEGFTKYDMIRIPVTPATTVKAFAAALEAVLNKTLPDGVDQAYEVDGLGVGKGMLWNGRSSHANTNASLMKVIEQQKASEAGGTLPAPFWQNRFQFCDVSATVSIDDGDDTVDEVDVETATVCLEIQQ
Description: Leishmania donovani Ubiquitin Activating Enzyme (LdE1). The conditions noted are these: 30 µM. It is filed as functional.

Experiment [3] has as its target AMP-activated protein kinase, AMPK (Homo sapiens) (UniProt P54646+O43741+P54619+Q9UGJ0+Q9Y478+Q13131+Q9UGI9). Description: AMP-dependent Kinase enzyme assay. An in vitro enzyme assay that detects ADP turnover that is directly proportional to AMPK activity. This uses naive AMPK that is activated during the assay with MK-8722. It is filed as functional. The following applies: 30 µM.

The target of experiment [4] is Sialic acid-binding Ig-like lectin 9 (Homo sapiens) (UniProt Q9Y336). As to the kind of experiment: Hs-Siglec9 ALPHAscreen SOP 20170721. The conditions noted are these: 10 µM.
Sialic acid-binding Ig-like lectin 9 (Homo sapiens), sequence (Q9Y336 whole entry): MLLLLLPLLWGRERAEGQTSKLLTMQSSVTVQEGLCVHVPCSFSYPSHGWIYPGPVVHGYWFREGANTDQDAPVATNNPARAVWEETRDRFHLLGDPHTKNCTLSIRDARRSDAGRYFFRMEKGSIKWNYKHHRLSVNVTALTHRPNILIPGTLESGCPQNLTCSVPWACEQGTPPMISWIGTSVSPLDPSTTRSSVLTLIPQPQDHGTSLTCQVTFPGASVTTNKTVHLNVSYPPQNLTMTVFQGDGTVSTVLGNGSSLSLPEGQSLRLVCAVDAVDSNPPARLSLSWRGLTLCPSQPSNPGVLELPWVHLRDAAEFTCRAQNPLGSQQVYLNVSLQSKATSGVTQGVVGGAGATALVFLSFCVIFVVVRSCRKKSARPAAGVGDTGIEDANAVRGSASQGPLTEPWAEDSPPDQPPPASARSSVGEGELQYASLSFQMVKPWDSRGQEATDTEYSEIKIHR
The subject of experiment [5] is Trypanosoma cruzi. As to the kind of experiment: Trypanosoma cruzi phosphomannomutase and mannose-1-phosphate guanylyltransferase assay. Type of experiment: functional. The following applies: 10 µM.
Experiment [6] deals with T2, Arginase-2, mitochondrial (Homo sapiens) (UniProt P78540).
T2 sequence (whole entry): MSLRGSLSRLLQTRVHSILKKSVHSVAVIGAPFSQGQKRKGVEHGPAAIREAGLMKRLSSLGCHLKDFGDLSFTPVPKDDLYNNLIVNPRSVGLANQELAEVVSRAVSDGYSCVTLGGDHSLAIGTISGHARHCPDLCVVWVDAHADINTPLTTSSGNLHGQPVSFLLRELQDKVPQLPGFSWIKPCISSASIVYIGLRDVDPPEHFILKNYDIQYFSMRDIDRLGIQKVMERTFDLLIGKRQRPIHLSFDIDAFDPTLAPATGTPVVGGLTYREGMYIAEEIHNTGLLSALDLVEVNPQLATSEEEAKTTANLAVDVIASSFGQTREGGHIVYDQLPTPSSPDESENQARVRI
Description: in vitro enzyme assay to detect the production of urea directly proportional to the activity of Arginase II. Note: in the data most compounds retested in dose-response had high values. Type of experiment: functional. The conditions noted are these: 33.3 µM.

The target in experiment [7] is T3, Proteasome subunit beta (Trypanosoma cruzi) (UniProt O96673).
T3 sequence (whole entry): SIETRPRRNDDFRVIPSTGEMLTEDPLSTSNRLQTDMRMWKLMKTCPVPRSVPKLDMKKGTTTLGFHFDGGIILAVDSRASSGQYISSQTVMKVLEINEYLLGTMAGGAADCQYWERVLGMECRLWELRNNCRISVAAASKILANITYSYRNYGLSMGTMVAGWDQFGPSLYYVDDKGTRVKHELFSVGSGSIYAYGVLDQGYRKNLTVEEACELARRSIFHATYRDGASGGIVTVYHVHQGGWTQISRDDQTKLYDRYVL
Description: Trypanosoma cruzi proteasome chymotrypsin-like activity (TcProtChymo) assay. Note: in the data most compounds retested in dose-response had high values. Type of experiment: functional. The following applies: 9.37 µM.

The species named for experiment [8] is Homo sapiens. As to the kind of experiment: To identify inhibition of the IFN signalling (Jak-Stat) pathway via expression of an eGFP reporter gene under the control of an IFN-stimulated response element (ISRE) containing MxA promoter. Type of experiment: functional. The following applies: 30 µM.
Experiment [9] has as its target T4, Tyrosyl-tRNA synthetase, putative (Trypanosoma cruzi (strain CL Brener)) (UniProt Q4DSP6).
T4 sequence (whole entry): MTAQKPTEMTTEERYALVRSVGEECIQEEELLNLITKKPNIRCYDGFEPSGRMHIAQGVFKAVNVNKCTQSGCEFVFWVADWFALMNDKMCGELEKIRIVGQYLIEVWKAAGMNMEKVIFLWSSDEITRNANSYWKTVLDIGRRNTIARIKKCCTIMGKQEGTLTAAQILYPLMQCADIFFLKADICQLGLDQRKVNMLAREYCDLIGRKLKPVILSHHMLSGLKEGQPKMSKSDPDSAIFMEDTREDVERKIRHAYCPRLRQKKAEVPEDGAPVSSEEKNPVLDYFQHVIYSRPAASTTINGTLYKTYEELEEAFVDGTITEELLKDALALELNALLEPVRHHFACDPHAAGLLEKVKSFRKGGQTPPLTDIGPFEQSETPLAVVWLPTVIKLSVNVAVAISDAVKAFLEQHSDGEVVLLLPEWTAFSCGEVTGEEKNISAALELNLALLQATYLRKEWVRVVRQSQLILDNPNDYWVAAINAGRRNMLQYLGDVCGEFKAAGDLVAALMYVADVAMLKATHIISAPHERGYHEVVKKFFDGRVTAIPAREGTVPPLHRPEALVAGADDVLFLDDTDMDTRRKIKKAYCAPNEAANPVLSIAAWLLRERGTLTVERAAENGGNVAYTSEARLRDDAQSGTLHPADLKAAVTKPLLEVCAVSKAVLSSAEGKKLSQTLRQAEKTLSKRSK
As to the kind of experiment: Trypanosoma cruzi tyrosyl tRNA synthetase (TcYRS) _High Tyrosine SOP. Note: in the data most compounds retested in dose-response had high values. It is filed as functional. The following applies: 30 µM.

For experiment [10], the target named is T4, Tyrosyl-tRNA synthetase, putative (Trypanosoma cruzi (strain CL Brener)). As to the kind of experiment: Trypanosoma cruzi tyrosyl tRNA synthetase (TcYRS) SOP. The following applies: 30 µM. It is filed as functional.
Experiment [11] has as its target Chromo domain-containing protein 1 (Saccharomyces cerevisiae (strain ATCC 204508 / S288c) (Baker's yeast)) (UniProt P32657). As to the kind of experiment: ScCHD-1 Enzyme Inhibition Assay. Note: in the data most compounds retested in dose-response had high values. It is filed as functional. The following applies: 30 µM.

Protein translocase subunit SecA (Escherichia coli (strain K12)), sequence (P10408 whole entry): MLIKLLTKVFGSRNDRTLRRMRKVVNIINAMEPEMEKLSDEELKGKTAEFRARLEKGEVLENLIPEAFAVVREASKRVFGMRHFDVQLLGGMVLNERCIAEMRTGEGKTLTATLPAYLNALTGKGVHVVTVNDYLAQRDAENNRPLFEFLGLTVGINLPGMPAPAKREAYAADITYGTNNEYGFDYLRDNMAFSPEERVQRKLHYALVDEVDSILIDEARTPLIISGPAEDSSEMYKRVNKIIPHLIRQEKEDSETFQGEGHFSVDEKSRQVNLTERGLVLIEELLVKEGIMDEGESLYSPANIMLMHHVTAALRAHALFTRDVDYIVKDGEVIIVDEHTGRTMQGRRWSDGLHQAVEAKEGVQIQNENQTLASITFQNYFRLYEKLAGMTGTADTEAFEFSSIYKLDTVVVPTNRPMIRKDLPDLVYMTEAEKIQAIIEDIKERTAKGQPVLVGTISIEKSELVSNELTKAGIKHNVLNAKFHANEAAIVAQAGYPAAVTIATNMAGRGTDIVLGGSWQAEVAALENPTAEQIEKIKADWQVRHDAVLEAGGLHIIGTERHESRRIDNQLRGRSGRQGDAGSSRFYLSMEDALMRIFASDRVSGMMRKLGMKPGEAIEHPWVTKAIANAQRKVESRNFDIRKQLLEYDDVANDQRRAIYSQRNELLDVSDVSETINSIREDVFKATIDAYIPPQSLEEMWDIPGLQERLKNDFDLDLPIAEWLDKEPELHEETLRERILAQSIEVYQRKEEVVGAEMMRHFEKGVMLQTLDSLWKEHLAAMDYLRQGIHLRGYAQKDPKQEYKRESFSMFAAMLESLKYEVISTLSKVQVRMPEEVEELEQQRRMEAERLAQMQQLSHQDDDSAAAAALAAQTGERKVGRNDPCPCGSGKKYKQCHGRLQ
Chromo domain-containing protein 1 (Saccharomyces cerevisiae (strain ATCC 204508 / S288c) (Baker's yeast)), sequence (P32657 whole entry, the tested form may be a part): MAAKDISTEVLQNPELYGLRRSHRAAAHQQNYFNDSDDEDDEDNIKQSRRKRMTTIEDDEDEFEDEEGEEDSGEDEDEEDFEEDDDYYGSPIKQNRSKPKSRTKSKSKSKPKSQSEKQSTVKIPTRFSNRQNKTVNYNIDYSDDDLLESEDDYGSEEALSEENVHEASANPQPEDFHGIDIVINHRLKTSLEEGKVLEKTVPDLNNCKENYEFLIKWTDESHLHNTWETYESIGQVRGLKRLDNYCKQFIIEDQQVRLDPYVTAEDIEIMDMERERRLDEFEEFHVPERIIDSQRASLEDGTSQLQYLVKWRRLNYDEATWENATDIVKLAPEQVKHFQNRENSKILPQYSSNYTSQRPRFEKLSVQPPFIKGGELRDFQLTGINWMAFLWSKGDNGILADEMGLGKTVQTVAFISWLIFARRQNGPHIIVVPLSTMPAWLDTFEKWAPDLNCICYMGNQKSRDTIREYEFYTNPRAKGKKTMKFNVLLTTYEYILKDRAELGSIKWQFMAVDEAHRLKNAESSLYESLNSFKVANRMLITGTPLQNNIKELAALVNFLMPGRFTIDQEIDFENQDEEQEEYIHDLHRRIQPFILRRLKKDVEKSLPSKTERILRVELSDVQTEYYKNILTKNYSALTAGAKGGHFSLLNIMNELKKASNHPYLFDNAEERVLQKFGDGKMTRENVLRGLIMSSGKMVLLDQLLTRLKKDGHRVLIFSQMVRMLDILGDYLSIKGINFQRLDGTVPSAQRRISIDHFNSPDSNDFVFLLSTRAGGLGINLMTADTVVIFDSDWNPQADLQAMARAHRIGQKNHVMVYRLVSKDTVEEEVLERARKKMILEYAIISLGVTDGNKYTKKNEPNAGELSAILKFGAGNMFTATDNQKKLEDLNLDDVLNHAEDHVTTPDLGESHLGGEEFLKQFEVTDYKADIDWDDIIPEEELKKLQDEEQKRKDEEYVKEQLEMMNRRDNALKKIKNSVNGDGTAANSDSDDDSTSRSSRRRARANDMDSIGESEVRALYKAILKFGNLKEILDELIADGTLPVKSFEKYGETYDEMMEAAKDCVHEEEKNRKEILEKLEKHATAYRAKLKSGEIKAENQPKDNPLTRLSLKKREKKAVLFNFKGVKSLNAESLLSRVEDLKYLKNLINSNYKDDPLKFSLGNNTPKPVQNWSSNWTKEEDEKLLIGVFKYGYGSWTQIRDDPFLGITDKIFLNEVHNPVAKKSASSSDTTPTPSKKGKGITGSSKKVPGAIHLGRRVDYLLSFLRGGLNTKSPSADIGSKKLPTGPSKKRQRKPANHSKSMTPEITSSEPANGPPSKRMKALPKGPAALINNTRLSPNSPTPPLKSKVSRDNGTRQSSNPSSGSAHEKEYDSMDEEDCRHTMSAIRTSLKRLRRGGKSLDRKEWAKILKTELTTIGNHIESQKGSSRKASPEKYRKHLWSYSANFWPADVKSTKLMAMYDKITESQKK

For `O=C(CCc1nc2cccnc2[nH]1)NCc1ccc2c(c1)OCO2`, the Percent Effect was -3.15% in experiment [1]; 12% in experiment [2]; 2.23% in [3]; 0.158% in [4]; 0% in [5]; -10.4% in [6]. For the same compound, the Percent Effect was 14.1% in experiment [7]; -11.6% in [8]; 9.52% in experiment [9]; 17.9% in [10]; -10% in experiment [11].

For `CC(OCC(F)(F)F)C(=O)NCc1ccc(-n2cncn2)nc1` (stereo unspecified), the Percent Effect in [1] was -1.15%; in experiment [2] it was 18.2%; in [3] it was 0.466%; in [4], -5.68%; in experiment [5], 4.8%; in [6], -22.5%. Besides, the Percent Effect is 8.16% in experiment [7]; 21.5% in [8]; 7.62% in experiment [9]; 23.5% in experiment [10]; -24% in [11].

In the case of `Cc1ccoc1C(=O)N1CCO[C@H]2[C@H](OCCN(C)C)CC[C@@H]21`, the Percent Effect in experiment [1] is 0.717%; in experiment [2], 5.33%; in experiment [3], 0.186%; in experiment [4], 15.6%; in experiment [5] it was -2.7%; in experiment [6], -56.5%. The Percent Effect in experiment [7] is 5.98%; in experiment [8] it was -12.8%; in experiment [9], 2.08%; in experiment [10], 10%; in [11], -3.32%.

On to `CC(C)c1nc(C2CCCN(C(=O)CCn3ccnc3)C2)no1` (stereo unspecified), for which the Percent Effect in experiment [1] is -0.0893%; in [2], 24.3%; in experiment [3] it was -7.28%; in [4], -4.78%; in experiment [5], 1.42%; in [6], -17.6%. Also, the Percent Effect in experiment [7] was 16.4%; in [8], 19.3%; in experiment [9] it was 6.4%; in experiment [10], 18.5%; in experiment [11], -10.5%.

`CN(C)CCOCC1CN(C(=O)[C@H]2CCCO2)Cc2ccnn2C1` (stereo partly specified): the Percent Effect is -0.666% in experiment [1]; 0% in [2]; -0.823% in experiment [3]; 5.06% in experiment [4]; -1.35% in experiment [5]; -46.1% in [6]. The Percent Effect is 2.91% in [7]; -2.46% in [8]; 1.04% in experiment [9]; -55% in [10]; 3.03% in experiment [11].

`Cc1nn(C)c(Cl)c1C1CCCN1CC(=O)NCc1ccccn1` (stereo unspecified): the Percent Effect was -0.227% in experiment [1]; 1.27% in [2]; 8.81% in [3]; -1.21% in experiment [4]; 0.513% in experiment [5]; -0.215% in [6]. The Percent Effect in experiment [7] stood at 12.2%; in experiment [8] it was 22.5%; in experiment [9], 4.17%; in [10], 10.1%; in [11] it was 3%.

With `COc1c(CNCc2ccc(C(=O)N(C)C)cc2)c(C)nn1C`, the Percent Effect in [1] was -4.19%; in experiment [2], 1.27%; in [3], 7.36%; in experiment [4], -0.0396%; in experiment [5], 2.97%; in experiment [6], 1.07%. Also, the Percent Effect is 8.23% in [7]; 27.1% in [8]; 3.12% in experiment [9]; 7.59% in experiment [10]; -4.86% in experiment [11].

`Cc1ccc(N2CCCC(NCc3cccc4c3OCCO4)C2)nn1` (stereo unspecified): the Percent Effect was -2.62% in [1]; 16.2% in experiment [2]; -11.3% in experiment [3]; 0.447% in experiment [4]; -1.23% in experiment [5]; -2% in [6]. The Percent Effect in [7] is 7.39%; in experiment [8], -7.93%; in [9], 10.3%; in experiment [10], 18.5%; in experiment [11] it was -10.3%.

Consider `CS(=O)(=O)c1ccc(OCCNCc2cccc(F)c2)cc1`, for which the Percent Effect in [1] is -6.14%; in experiment [2], 0%; in experiment [3] it was 1.51%; in [4], 6.7%; in [5], 3.57%; in experiment [6] it was -0.798%. Further, the Percent Effect in experiment [7] worked out at 4.02%; in experiment [8], 3.81%; in [9] it was 8.33%; in experiment [10], 13.6%; in [11] it was 3.19%.

For the compound `Cc1cc(CNC(=O)NC(C)c2ccncc2)no1` (stereo unspecified), the Percent Effect in experiment [1] was -0.908%; in experiment [2], 7.79%; in [3], 2.08%; in experiment [4] it was 2.87%; in experiment [5] it was -8.36%; in experiment [6], -1.38%. For the same compound, the Percent Effect in experiment [7] is 12.7%; in experiment [8], 11.9%; in experiment [9], 2.15%; in experiment [10], 6.17%; in [11], -1.85%.

Turning to `Cc1ccc(NC(=O)N(C)Cc2cnn(C)c2)cc1OCC(F)F`, the Percent Effect was -9.52% in experiment [1]; 2.7% in [2]; -18.9% in experiment [3]; 28% in [4]; 12.4% in experiment [5]; -11.2% in experiment [6]. The Percent Effect in [7] was 6.67%; in [8] it was 11.9%; in experiment [9], 3.45%; in [10], 23.5%; in experiment [11], -16.1%.
